Measurements from the OligoGym collection.

The sequences below were run against CCDC124 (assay: pooled miR-30 sensor sort-seq; sequence = guide strand). Settings: shRNA.
Also: reference of the scale not given here.

| Sequence | sensor-assay potency score (higher = more potent) |
| --- | --- |
| TGAGCTTGGAGTCCTCCTCCTC | -1.05 |
| TTGTTTGAGCCGCGGCAGCTGG | -1.54 |
| TTCTGCTTCTTGGCATCAGCGG | -0.999 |

Each sequence was assayed against CCDC136 in the same assay as above. Settings: shRNA.

| Sequence | sensor-assay potency score (higher = more potent) |
| --- | --- |
| TTGCGGAATCCTCTGCTGCTTG | -0.962 |
| TTAAGTTCGCTTTCTTTCTCAT | -0.0696 |
| TAGAGAACGCAGCTCACCTTGG | -0.542 |
| TTCCTGACACTTGTTCTTCATG | -1.21 |
| TTCAAGTTCATTCTGCATCCGG | 0.279 |
| TTTCTGAAGTCTGAGACTCTGC | -0.127 |
| TTCTATTTCCTTAAGTTCGCTT | 0.0212 |
| TTTCTCATGCTCTAACAGGGAA | -0.6 |
| TTCATTTCCATTTCTGCACGGA | -0.0377 |
| TTACAAGGAACTCAGGTTCTTA | -0.441 |
| TTGTTGACTGACAGAGAGCCAA | -0.719 |
| TAACAGGGAAATCTCCTCCCGT | -0.529 |

Each sequence was assayed against CCDC19 in the same assay as above. Settings: shRNA.

| Sequence | sensor-assay potency score (higher = more potent) |
| --- | --- |
| TTTTCCTCTTGATCTCATCGAT | 0.115 |
| TTGAAGGGTATGCTTATCTCGG | -0.289 |
| TTGAGGATAATCTTGCTCATGT | -0.0129 |
| TTCTTTTTGGATCTGCTGCTTC | -0.755 |
| TTCTGCGCCACTCTCTGTCTGC | -0.303 |
| TTAGCATTGAGGATAATCTTGC | 0.12 |
| TTGGATCTGCTGCTTCTCCAGG | -1.06 |
| TTTGATTCGCTCAAACTCCTCA | 0.0568 |
| TTTCCTCTTGATCTCATCGATG | -0.984 |
| TTCTGTTTCATGATCTTCTTTC | -0.0443 |
| TTCAATGCAGTACTTCTCGGGA | -0.758 |

These sequences were tested against CCDC47 in the same assay as above. Settings: shRNA.

| Sequence | sensor-assay potency score (higher = more potent) |
| --- | --- |
| TTGCACTTGATCACTCACTGGC | 0.924 |
| TTCAGTAACAGAGTCTTCCATG | -0.75 |
| TTTCATTTGCTTCTTTTCCAAC | -1.25 |
| TAAAGTAAAGTTGCTCTCCAAA | -1.24 |
| TTCTAGATAATAACTCTCCCAG | -0.381 |
| TGCAGGAACATCAACAATCGTT | -0.762 |
| TTCTCTGTTGAGTCGGAACTTT | -0.845 |
| TTAAATGTAAACAACAGTGTCC | 0.382 |
| TTTTGCTAGAAGAAGTATCTGG | 0.452 |
| TTGCCTTCTCTGTTGAGTCGGA | -0.0399 |
| TTTGCTAGAAGAAGTATCTGGT | 0.978 |
| TAAGTCTTGTCTCTTGAGGAAC | -1.49 |
